A short description of test [1]: yeast TOR reporter LAP4-GFP level changes – cell-based, second cherry pick, flow cytometry, confirmation (AID 2621;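 active = GFP signal as percent of the solvent control above about 150%, meaning raised reporter expression, limit read from the data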;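 also: ratio of well median GFP fluorescence to plate DMSO mean so 100% = DMSO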). Particulars: S. cerevisiae LAP4-GFP strain, 3 h, at 10 µM, stronger effect = higher value. Background: A flow cytometer gives signals particle by particle.
Test [2] in a line: TOR pathway reporter MEP2-GFP, hit retest – S. cerevisiae, flow cytometry GFP, second cherry picks, confirmation (AID 2622;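 active = GFP signal above 150% of the solvent control wells, that is a rise of more than half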;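 also: median channel GFP fluorescence of all gated yeast cells per well; ratio of median GFP to plate DMSO average so 100% = DMSO level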). The conditions noted are these: S. cerevisiae MEP2-GFP strain, 3 h, at 10 µM, stronger effect = higher value.
Test [3] in a line: retest of hits on RPL19A-GFP strain – cell-based, S. cerevisiae, flow cytometry, second cherry pick, confirmation (AID 2623).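 Also: median GFP channel fluorescence per well over the all cells gate.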 Particulars: 3 h, at 10 µM, stronger effect = lower value, 100% means same as DMSO wells.
A short description of test [4]: yeast TOR pathway CIT2-GFP reporter modulation – flow cytometry, second cherry pick, single plex, confirmation (AID 2624;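 active = GFP response vs DMSO above about 150%, limit read from the data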;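 also: median green fluorescence per well over all gated yeast cells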). Particulars: S. cerevisiae CIT2-GFP strain, 3 h, at 10 µM, stronger effect = higher value, DMSO control wells read 100%.
A short description of test [5]: yeast AGP1-GFP fluorescence change, single-dose confirmation – cell-based, flow cytometry, S. cerevisiae, cherry pick set 2 (AID 2643;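 active = over 150 percent of DMSO response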;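 also: median GFP channel fluorescence over all cells without mother daughter split; sample median GFP divided by mean DMSO control so 100% equals DMSO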). The conditions noted are these: S. cerevisiae AGP1-GFP strain, 3 h, at 10 µM, stronger effect = higher value.
Test [6] is described as follows: green-channel fluorescence artefact in S. cerevisiae – s288c strain, artefact control for yeast TOR pathway GFP screen, dose response (AID 2757;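 active = fluorescence span over the dose series, or activity score, above about 33, limit read from the data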;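 also: thousands of bead-calibrated equivalent soluble fluorophore molecules from median cell fluorescence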). The conditions noted are these: 520 nm autofluorescence, flow cytometry, 3 h, at 33 µM, stronger effect = higher value, zero means same as solvent-only cells.
Test [7] can be described thus: reduced mouse 2C T cell binding to pMHC/ICAM-1 vesicles – MLPCN validation set, flow cytometry, LFA-1/ICAM-1 modulator project, pilot screen (AID 2523;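 active = response below a set limit, under 55% cells CD8-positive and vesicle-bound, and CD8 cells' 90th-percentile brightness under 279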;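 as to vesicle binding response: mean PE anti-B7-1 fluorescence of CD8+ cells relative to row control; 100% = QL9-loaded vesicles with DMSO vehicle in the same plate row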). Particulars: 2C mouse CD8+ T cells, at 7 µM, stronger effect = lower value; double positive events: measured here: CD8+/vesicle+ event percentage.
Test [8] has as its target Integrin beta-1 (Homo sapiens) + Integrin alpha-4 (Homo sapiens) (UniProt P13612+P05556). Nature of the test: alpha4beta1 integrin LIBS antibody binding reduction – U937 cells, HUTS-21 mAb, flow cytometry, validation set, VLA-4 allosteric modulator project, pilot screen (AID 2674;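 active = inhibition above 50%, about 3 SD of the validation set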;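 also: antibody binding induced by the VLA-4 ligand LDV present at three times its Kd; 0% = LDV ligand with antibody and no compound and 100% = antibody without LDV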). The conditions noted are these: HUTS-21 LIBS mAb binding, at 6.7 µM, stronger effect = higher value, binding induced by LDV ligand.

In test [9] the target is Beta-adrenergic receptor kinase 1 (Homo sapiens) (UniProt P25098). As to the kind of experiment: GRK2 binders displacing RNA aptamer, biochemical, validation, human GRK2, bead flow cytometry (AID 488806;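 active = aptamer binding inhibition above 30%, about 3 SD of noise from non-fluorescent compounds; inactive = inhibition at or below 30%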). The conditions noted are these: bead-bound GRK2, FAM-aptamer displacement, at 10 µM, stronger effect = higher value.
Beta-adrenergic receptor kinase 1 (Homo sapiens), sequence (P25098 whole entry, looked up): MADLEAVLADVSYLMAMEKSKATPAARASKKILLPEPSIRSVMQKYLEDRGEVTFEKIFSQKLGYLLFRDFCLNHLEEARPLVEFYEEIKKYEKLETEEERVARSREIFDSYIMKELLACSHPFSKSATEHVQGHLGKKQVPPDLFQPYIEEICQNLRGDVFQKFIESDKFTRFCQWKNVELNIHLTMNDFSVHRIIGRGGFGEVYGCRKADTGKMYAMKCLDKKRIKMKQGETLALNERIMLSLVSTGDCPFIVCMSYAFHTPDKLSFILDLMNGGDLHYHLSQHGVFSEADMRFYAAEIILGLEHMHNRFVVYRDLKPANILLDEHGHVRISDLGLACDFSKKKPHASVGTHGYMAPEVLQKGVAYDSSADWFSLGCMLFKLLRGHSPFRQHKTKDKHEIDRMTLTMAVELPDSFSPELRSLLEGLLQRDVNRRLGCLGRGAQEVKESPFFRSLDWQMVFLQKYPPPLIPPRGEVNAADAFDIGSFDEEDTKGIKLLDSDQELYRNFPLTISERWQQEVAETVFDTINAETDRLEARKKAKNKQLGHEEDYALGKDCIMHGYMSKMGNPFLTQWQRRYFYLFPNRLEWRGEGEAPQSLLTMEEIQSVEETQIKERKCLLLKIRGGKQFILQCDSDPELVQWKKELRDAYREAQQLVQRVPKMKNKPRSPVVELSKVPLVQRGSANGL
Test [10] concerns the target Beta-2 adrenergic receptor (Homo sapiens) (UniProt P07550). Nature of the test: agonist-induced loss of surface beta2AR – cell-based, FAP fluorogen, flow cytometry, validation set, pilot screen (AID 504459;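 active = percent response above 42, roughly 3 SD of non-fluorescent test compounds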;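 also: agonist-driven loss of surface beta2AR via internalization measured by FAP dye flow cytometry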). The conditions noted are these: Am2.2-beta2AR cells, at 10 µM, stronger effect = higher value.
The target in test [11] is AP-2 complex subunit beta (Homo sapiens) (UniProt P63010). Nature of the test: beta-arrestin/AP2 interaction blockers – biochemical, validation set, GST-AP2 beads, flow cytometry, pilot screen (AID 504541;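 active = inhibition above 54%, about 3 SD of non-fluorescent compounds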;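 also: AP2 carries R879A mutation and is captured from E. coli lysate; bead-bound FITC arrestin peptide fluorescence measuring arrestin peptide binding to AP2; 0% = DMSO wells and 100% = excess unlabeled arrestin peptide control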). Particulars: FITC arrestin peptide, at 10 µM, stronger effect = higher value, AP2 beta2 appendage fragment, R879A mutant.
AP-2 complex subunit beta (Homo sapiens), sequence (P63010 whole entry, looked up, the tested form may be a part, one chain of several): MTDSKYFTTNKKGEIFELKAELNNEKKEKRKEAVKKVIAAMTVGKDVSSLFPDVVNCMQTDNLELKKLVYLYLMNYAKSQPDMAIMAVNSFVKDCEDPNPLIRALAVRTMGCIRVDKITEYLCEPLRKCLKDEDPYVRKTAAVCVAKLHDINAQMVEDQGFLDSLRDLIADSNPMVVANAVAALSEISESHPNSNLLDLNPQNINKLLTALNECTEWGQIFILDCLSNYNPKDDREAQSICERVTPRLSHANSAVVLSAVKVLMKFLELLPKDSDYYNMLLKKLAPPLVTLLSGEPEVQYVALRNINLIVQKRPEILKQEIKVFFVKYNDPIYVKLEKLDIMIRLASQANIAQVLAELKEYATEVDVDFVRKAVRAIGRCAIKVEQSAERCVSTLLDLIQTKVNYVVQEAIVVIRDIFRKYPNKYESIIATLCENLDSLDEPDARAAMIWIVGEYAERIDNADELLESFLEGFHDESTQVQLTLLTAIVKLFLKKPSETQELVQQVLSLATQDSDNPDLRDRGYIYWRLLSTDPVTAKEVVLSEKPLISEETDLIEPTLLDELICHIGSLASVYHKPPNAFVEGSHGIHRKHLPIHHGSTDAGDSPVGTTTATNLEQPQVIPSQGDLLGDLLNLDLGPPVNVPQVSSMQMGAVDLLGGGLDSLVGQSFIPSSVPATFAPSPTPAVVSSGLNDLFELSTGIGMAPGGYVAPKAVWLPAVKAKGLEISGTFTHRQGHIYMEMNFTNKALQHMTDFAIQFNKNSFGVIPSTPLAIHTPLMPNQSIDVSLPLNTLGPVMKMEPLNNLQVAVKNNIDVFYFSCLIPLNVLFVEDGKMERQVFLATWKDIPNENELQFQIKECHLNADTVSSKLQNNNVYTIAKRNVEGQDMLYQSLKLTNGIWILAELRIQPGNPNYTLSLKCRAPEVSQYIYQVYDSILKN
The nature of test [12]: cytosolic pH regulators acting via V-ATPase – S. cerevisiae, pHLuorin, HTS validation (AID 504600; in the data active = response above about 15%;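 also: plate controls were DMSO for no effect and reference compound for full effect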). Particulars: V-ATPase proton transport, at 10 µM, stronger effect = higher value.
The test system of test [13] is anti-desmoglein-3 scFv antibody binding to human DSG3. Nature of the test: blockers of pathogenic pemphigus antibody–desmoglein-3 binding – biochemical, validation compound set, bead-based, flow cytometry, pilot screen (AID 588368;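 active = binding below the plate cutoff, the plate median minus 3 SD, with a reading above zero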;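 also: signal is the median channel fluorescence of bead-bound GFP antibody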). Particulars: Protein G beads, DSG3-Fc, scFv-GFP binding, at 10 µM, stronger effect = lower value.
A short description of test [14]: Nile Red efflux blockade in pump-expressing yeast – validation compound set, multiplex, phenotypic, pilot screen (AID 588506;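 active = efflux inhibition above 0.42, the validation set average plus 4 SD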;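 also: Nile Red retained in cells so higher fluorescence means more efflux inhibition; 0 = negative control wells and 1 = enniatin B 25 µM full block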). Particulars: S. cerevisiae pump-expressing triplex, Nile Red efflux flow cytometry; at 10 µM; stronger effect = higher value; the pumps come from Candida albicans.
Test [15] deals with ATP-binding cassette sub-family B member 6 (Homo sapiens) (UniProt Q9NP58). As to the kind of experiment: blockers of ABCB6-driven porphyrin uptake – K562-ABCB6 cells, flow cytometry, validation set, pilot screen (AID 588550;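 active = inhibition above the screen-wide mean plus 3 SD, about 51%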;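 also: 0% = DMSO wells and 100% = benzethonium chloride 70 µM positive control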). Particulars: K562-ABCB6 porphyrin accumulation, 1 h, at 10 µM, stronger effect = higher value.
ATP-binding cassette sub-family B member 6 (Homo sapiens), sequence (Q9NP58 whole entry, looked up): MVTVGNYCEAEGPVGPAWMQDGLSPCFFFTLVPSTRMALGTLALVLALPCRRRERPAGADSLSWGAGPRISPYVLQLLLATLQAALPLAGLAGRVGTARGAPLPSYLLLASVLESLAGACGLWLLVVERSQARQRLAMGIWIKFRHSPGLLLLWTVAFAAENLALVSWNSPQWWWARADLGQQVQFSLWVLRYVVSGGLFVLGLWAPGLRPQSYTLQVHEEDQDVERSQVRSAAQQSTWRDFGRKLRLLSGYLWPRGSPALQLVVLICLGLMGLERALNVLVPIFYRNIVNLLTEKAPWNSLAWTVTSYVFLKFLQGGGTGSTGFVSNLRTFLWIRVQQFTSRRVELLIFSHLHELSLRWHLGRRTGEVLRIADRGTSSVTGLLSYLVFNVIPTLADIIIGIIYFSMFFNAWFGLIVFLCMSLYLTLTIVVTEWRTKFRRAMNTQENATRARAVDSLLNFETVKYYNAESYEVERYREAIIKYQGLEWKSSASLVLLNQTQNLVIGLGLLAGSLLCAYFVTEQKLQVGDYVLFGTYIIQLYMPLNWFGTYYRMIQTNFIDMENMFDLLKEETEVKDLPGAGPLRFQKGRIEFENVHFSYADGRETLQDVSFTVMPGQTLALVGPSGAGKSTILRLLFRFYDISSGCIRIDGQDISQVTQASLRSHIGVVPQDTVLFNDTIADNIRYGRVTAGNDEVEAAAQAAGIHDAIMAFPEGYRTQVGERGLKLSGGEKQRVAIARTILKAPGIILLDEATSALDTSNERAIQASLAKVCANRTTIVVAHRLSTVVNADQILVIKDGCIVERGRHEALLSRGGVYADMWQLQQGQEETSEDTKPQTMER
A short description of test [16]: AML differentiation inducers, ER-HoxA9 marrow cells – cell-based, GFP/MAC1 double positive, flow cytometry, validation set, primary screen (AID 588685;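 active = differentiation response of at least 50%, scaled between solvent and reference control, from cells with both markers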;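 also: compound exposure lasts four days before antibody staining and flow analysis; 0% = DMSO wells and 100% = 5 µM fulvestrant positive control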). Particulars: stronger effect = higher value, normalized: vehicle 0, fulvestrant 100.
Test [17] in a line: calorie-restriction mimetic ROS inhibitors, yeast – validation compound set, pilot screen (AID 2706;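 active = superoxide response below 65% of plate, a cut near 3 SD across the whole screen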;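 also: yeast exposed to compound for one week at 30 degrees C before staining; 100% = mean of all compound wells on the same plate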). The conditions noted are these: S. cerevisiae aging, superoxide DHE fluorescence; at 10 µM, stronger effect = lower value.

Some of the results follow. Calls of active or inactive are those of the source.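 The calls were made as follows, unless noted: active = under 65% GFP response relative to DMSO; inconclusive = yeast strain with under 70 measured events; inactive = the rest.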

Beta-2 adrenergic receptor (Homo sapiens), sequence (P07550 whole entry, looked up): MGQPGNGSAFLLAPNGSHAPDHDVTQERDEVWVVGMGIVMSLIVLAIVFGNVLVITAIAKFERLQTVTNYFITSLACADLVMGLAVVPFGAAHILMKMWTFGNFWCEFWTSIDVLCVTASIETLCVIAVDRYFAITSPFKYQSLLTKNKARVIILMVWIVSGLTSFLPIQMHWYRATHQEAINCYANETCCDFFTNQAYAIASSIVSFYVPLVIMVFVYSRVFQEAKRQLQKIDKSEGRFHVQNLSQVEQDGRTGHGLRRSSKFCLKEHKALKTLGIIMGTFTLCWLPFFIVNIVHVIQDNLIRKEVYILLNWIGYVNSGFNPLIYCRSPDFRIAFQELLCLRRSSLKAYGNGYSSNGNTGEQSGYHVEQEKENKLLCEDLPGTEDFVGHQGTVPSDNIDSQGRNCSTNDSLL
Integrin beta-1 (Homo sapiens) + Integrin alpha-4 (Homo sapiens), sequence (P05556 whole entry, looked up): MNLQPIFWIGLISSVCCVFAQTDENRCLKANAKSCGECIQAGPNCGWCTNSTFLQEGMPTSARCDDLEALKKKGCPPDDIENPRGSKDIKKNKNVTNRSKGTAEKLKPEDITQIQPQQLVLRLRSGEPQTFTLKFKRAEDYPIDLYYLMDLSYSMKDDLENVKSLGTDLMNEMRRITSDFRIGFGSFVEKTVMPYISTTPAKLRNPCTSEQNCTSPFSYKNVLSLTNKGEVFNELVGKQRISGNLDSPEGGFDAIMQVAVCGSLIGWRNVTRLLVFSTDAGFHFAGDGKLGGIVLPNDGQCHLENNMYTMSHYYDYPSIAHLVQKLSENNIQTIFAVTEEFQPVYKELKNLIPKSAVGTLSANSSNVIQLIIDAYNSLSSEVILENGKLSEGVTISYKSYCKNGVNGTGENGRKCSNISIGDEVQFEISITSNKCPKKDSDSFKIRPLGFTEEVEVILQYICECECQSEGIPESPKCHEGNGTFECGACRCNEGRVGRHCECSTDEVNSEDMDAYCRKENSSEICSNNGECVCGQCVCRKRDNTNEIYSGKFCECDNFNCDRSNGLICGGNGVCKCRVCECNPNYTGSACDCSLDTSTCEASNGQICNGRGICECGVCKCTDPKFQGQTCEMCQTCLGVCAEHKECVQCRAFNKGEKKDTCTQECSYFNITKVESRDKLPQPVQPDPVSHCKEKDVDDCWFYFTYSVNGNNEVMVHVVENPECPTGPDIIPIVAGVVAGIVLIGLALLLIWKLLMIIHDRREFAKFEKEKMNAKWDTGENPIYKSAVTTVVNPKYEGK
Integrin beta-1 (Homo sapiens) + Integrin alpha-4 (Homo sapiens), sequence (P13612 whole entry, looked up): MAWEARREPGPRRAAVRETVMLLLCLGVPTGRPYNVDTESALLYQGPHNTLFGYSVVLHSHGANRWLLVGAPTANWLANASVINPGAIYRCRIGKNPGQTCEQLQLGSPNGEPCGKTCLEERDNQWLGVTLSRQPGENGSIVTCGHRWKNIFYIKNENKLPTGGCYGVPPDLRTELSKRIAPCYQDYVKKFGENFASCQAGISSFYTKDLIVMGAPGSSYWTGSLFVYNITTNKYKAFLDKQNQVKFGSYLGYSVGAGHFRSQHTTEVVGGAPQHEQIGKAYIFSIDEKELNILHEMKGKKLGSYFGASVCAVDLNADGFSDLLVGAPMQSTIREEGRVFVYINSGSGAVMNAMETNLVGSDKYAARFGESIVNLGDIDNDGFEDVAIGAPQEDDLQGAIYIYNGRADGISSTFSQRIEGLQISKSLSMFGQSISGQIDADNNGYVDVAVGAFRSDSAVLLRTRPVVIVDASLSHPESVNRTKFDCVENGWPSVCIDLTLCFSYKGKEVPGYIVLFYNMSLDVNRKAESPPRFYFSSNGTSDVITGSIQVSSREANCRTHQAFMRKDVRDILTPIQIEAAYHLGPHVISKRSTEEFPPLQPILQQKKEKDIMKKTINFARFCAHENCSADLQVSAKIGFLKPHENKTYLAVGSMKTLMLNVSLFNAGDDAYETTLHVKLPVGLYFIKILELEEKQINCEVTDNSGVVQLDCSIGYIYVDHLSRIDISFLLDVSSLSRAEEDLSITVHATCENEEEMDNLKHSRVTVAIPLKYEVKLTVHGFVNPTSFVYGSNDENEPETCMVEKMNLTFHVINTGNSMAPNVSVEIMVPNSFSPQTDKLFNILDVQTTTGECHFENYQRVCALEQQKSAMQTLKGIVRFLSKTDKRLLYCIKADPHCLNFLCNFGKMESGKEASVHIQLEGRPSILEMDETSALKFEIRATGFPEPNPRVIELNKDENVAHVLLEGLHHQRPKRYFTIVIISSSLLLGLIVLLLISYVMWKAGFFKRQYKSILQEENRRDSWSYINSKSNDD

Turning to `CCN1/C(=C/c2ccc3ccc(C)cc3[n+]2CC)Sc2ccccc21`, the GFP response vs DMSO in test [1] is 392% (active); in test [2], 1240% (active); in test [3], 136% (inactive); in test [4] it was 1630% (active). For the same molecule, the percent response vs DMSO in [5] is 203% (active).
Consider `Clc1cccc(CN2COc3c(cc(Cl)c4cccnc34)C2)c1`, for which the GFP response vs DMSO was 127% (inactive) in [1], 130% (inactive) in test [2], 101% (inactive) in test [3] and 95% (inactive) in test [4]. In addition, in [5], the percent response vs DMSO is 95.3% (inactive). The fluorescence change (kMESF span) in [6] is 1.92 (inactive).
Regarding `COc1ccc(-c2nc(CS(=O)(=O)CC(=O)NCc3cccc(Br)c3)c(C)o2)cc1`, the GFP response vs DMSO is 109% (inactive) in [1], 119% (inactive) in [2], 101% (inactive) in test [3] and 113% (inactive) in test [4]. Moreover, in [5], the percent response vs DMSO was 99.3% (inactive).
For `O=C(NC(=S)NC1CCS(=O)(=O)C1)c1cccc([N+](=O)[O-])c1` (centres undefined), the GFP response vs DMSO is 101% (inactive) in test [1], 105% (inactive) in test [2], 101% (inactive) in test [3] and 105% (inactive) in test [4]. The percent response vs DMSO in test [5] is 106% (inactive).
For `Cc1ccc(S/C(=N\S(=O)(=O)c2ccc(Cl)cc2)c2ccccc2)cc1`, the GFP response vs DMSO in test [1] is 101% (inactive); in test [2] it was 105% (inactive); in [3] it was 98% (inactive); in test [4], 107% (inactive). Further, in test [5], the percent response vs DMSO was 99.1% (inactive).
In test [7], `CCOc1ccccc1C(=O)NCCC(=O)O` had a double positive events of 60.3%. For the same molecule, the vesicle binding response in test [7] is 64.9% (inactive). The inhibition (commonly the change of the read-out against control, counted positive when it falls) was -17.1% (inactive) in test [8], 19.4% (inactive) in [11] and 13% (inactive) in test [15]. The aptamer binding inhibition in [9] was 1% (inactive). Moreover, the figures for the response in test [10] and in test [12] were 12.6% (inactive) and 1.48% (inactive), respectively. For the same molecule, the binding (% of control) in test [13] was 105% (inactive). In addition, the efflux inhibition (fraction of control) in [14] is 0.92 (active). The differentiation response in test [16] is 16.9% (inactive).
For the molecule `Cc1cc(C)c2nc3nc(C)cc(C)c3c(N)c2c1`, the GFP response vs DMSO in [1] is 99% (inactive); in [2] it was 103% (inactive); in [3] it was 76.7% (inactive); in [4] it was 93.9% (inactive). Moreover, the percent response vs DMSO in test [5] is 75.9% (inactive).
On to `COc1ccc(CCNC(=O)CS(=O)(=O)Cc2nc(-c3ccc(C)cc3)oc2C)cc1OC`, for which the GFP response vs DMSO in [1] was 103% (inactive); in [2], 99.6% (inactive); in [3] it was 95.5% (inactive); in [4], 100% (inactive). Also, the percent response vs DMSO in [5] is 101% (inactive).
Consider `C(=C\c1ccccc1)/CN1CCN(C(c2ccccc2)c2ccccc2)CC1`, for which, in test [7], the double positive events is 66.7%. Moreover, the inhibition was -1.3% (inactive) in test [8], 0.96% (inactive) in [11] and 16% (inactive) in [15]. The superoxide response (% of plate) in [17] is 86.5% (inactive). In test [9], the aptamer binding inhibition is 0% (inactive). Also, the figures for the response in test [10] and in test [12] were 11.4% (inactive) and 0.39% (inactive), respectively. Besides, in test [13], the binding (% of control) was 120% (inactive). Also, the efflux inhibition (fraction of control) in test [14] was -0.24 (inactive). Further, in test [16], the differentiation response was 1.64% (inactive).
Take `CCOC(=O)c1cnc(SCC(=O)NCc2ccco2)nc1N`: the GFP response vs DMSO in [1] is 99.2% (inactive); in test [2], 97.8% (inactive); in test [3] it was 96.8% (inactive); in [4], 111% (inactive). Further, the percent response vs DMSO in test [5] was 95.9% (inactive).
For `CC1=C/C(=N\OS(=O)(=O)c2ccccc2)C=CC1=O`, in that order: 126% (inactive), 145% (inactive), 103% (inactive), 109% (inactive) and 101% (inactive).
On to `O=C(NCCN1CCOCC1)c1ccc(Cl)cc1`, for which the double positive events in test [7] turned out to be 64.3%. Besides, the vesicle binding response in [7] is 168% (inactive). The values for the inhibition in test [8], in [11] and in test [15] were -16% (inactive), 23.5% (inactive) and 14% (inactive), respectively. In test [9], the aptamer binding inhibition was -1% (inactive). Further, the figures for the response in test [10] and in test [12] were 15.8% (inactive) and -22.3% (inactive), respectively. For the same molecule, the binding (% of control) in test [13] is 105% (inactive). Besides, the efflux inhibition (fraction of control) in test [14] was 1.05 (active). In test [16], the differentiation response was 15.9% (inactive).

The values above are taken from PubChem BioAssay.
